About 83,000 compounds went through this panel and 20% of them were active in at least one assay; those are over-represented in the sample as a whole.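 Growth was measured after 48 h exposure to one concentration of compound in 96-well plates. Values under 10 count as active.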 Calls of active or inactive are those of the source.
System: HL-60(TB) leukemia
Assay: NCI-60 one-dose screen, 48 h (100 = growth as untreated, 0 = no growth, -100 = all killed)
Conditions: 10 µM unless noted

| Structure (SMILES) | growth |
| --- | --- |
| COC(=O)c1ccc2[nH]c(O)c(C(=Nc3ccc(N(C)C(=O)CN4CCN(C)CC4)cc3)c3ccc(OC)cc3)c2c1 | -13.8% (active) |
| O=c1oc2ccc(F)cc2c(=O)n1-c1ccc(I)cc1F | -42.8% (active) |
| COc1ccc(C(OCC2OC(n3ccc(NC(=O)c4ccccc4)nc3=O)C(O)C2O)(c2ccccc2)c2ccccc2)cc1 (stereo not given) | 22.9% (inactive) |
| CCCCCCCCc1ccc(OCCOCC[N+](C)(C)CC)cc1 (tested in a mixture with another compound) | 2.54% (active) |
| OCCn1cc(-c2nc(-c3c[nH]c4ncccc34)cs2)c2cc(F)ccc21 | 60.3% (inactive) |
| Fc1ccc(-c2cc(C(Cl)Cl)no2)cc1 | 136% (inactive) |
| Nc1nc(SCc2cccnc2)c2ncn(C3OC(CO)C(O)C3O)c2n1 (stereo not given) | 103% (inactive) |
| CC1(C)N=C(N)N=C(N)N1c1cc(Cl)ccc1Cl | 53.7% (inactive) |
| CCCCN(CCCC)C(=O)[C@H](CC)[C@@H]1CC[C@@H](C)[C@@H]([C@H](C)[C@@H](O)[C@@H](C)C(=O)[C@H](CC)C2O[C@]3(C=CC(=O)[C@]4(CC[C@@](C)([C@H]5CC[C@](O)(CC)[C@H](C)O5)O4)O3)[C@H](C)C[C@@H]2C)O1 (stereo not given in full) | -1.52% (active) |
| O=C1/C(=C\c2c[nH]c3ccccc23)c2ccccc2N1c1c(Cl)cccc1Cl | -7.81% (active) |
| O=C(C[n+]1ccccc1Cl)c1ccc2c(c1)CCCC2 | 79.2% (inactive) |
| CCCCCN1CCN(C(CC(=O)c2ccccc2)C(=O)c2ccccc2)CC1 (stereo not given) | 60.4% (inactive) |
| CCN(CC)c1cc(N)c(Cc2c(N)cc(N(CC)CC)cc2Cl)c(Cl)c1 | -8.28% (active) |
| CC1(C)CC[C@]23CC[C@]4(C)[C@H](CC[C@@H]5[C@@]6(C)CCCNC(C)(C)[C@@H]6CC[C@]54C)[C@H]2[C@H]1OC3 | -65.5% (active) |
| N=C(N)c1ccc(-c2cc(Cl)cc(Cl)c2)cn1 | 98.1% (inactive) |
| COc1ccc(-c2cn(Cc3ccc4c(Br)cc(Br)c(O)c4n3)nn2)cc1 | 48.6% (inactive) |
| O=C1Nc2ccccc2/C1=C/c1cccn1CCCCCn1c2ccccc2c(=O)c2ccccc21 | 47.6% (inactive) |
| COc1ccc(C(=O)N2c3ccccc3Sc3ccccc32)c(C(F)(F)F)c1 | 2.01% (active) |
| O=S(=O)(O)c1ccc(O)c2ccccc12 | 86% (inactive) |
| Cc1ccc(S(=O)(=O)n2cc(-c3csc(-c4cn(C)c5ncccc45)n3)c3ccccc32)cc1 | 61.9% (inactive) |

| Structure (SMILES) | growth |
| --- | --- |
| COc1cc2nccc(Oc3ccc(NC(=O)C4(C(=O)Nc5ccc(F)cc5)CC4)cc3)c2cc1OC(=O)c1ccc(N)cc1 | -43.9% (active) |
| CSCCC(NC(=O)c1ccccc1)C(=O)N/N=C1\S/C(=C/c2ccc(Cl)cc2)C(=O)N1C (stereo not given) | 51.6% (inactive) |
| CC12CC3CC1C(C(=O)O2)C3C(=O)O (stereo not given) | 95.6% (inactive) |
| CCCC(CCC)NCC(O)c1cc(-c2ccc(C(F)(F)F)cc2)nc(C(F)(F)F)c1 (stereo not given) | -46.3% (active) |
| C=C1C(=O)O[C@@H]2C3C(=C(C)CC[C@@H]12)CC1O[C@]13C (stereo not given in full) | 77.6% [6.75 µM] (inactive) |
| CCCCn1c(-c2ccc(C(=O)O/N=C(\N)c3ccc4ccccc4c3)cc2)nc(-c2ccccc2)c1-c1ccccc1 | 23.8% (inactive) |
| CCCCCCCc1n(Cc2ccc3ccccc3c2)c2ccccc2[n+]1Cc1ccc2ccccc2c1 | -63.7% (active) |
| CN(C)c1nc2c([nH]1)c(=O)n(C)c(=O)n2C | 108% (inactive) |
| C=C(C)[C@@H]1C/C=C(\COC(=O)[C@H](OC(C)=O)C(NC(=O)c2ccccc2)c2ccccc2)CC[C@H]2O[C@]2(C)CC/C=C(\C)CC1 (stereo not given in full) | 29.9% [5 µM] (inactive) |
| C=C1CC2(OC1=O)C(=O)Nc1ccccc12 (stereo not given) | 31.6% (inactive) |
| CCOC(=O)C(CCCCC(NC(C)=O)(C(=O)OCC)C(=O)OCC)(NC(C)=O)C(=O)OCC | 104% (inactive) |
| COc1cc2c(cc1-c1c(C)noc1C)ncc1nc(C3CCC(F)(F)CC3)n([C@@H](C)COC(F)F)c12 | 18% (inactive) |
| O=C(O)Cc1ccc(Cl)cc1 | 22.4% (inactive) |
| Cc1cc2c(-c3nc4ccccc4[nH]3)c(O)c(O)cc2c(O)c1-c1c(C)cc2c(-c3nc4ccccc4[nH]3)c(O)c(O)cc2c1O | -11.2% (active) |
| O=C1CC[C@@H](C(=O)N[C@H]2CSSC[C@@H](C(=O)N/C=C/c3ccc(O)cc3)NC(=O)[C@H](Cc3ccccc3)NC(=O)[C@@H]3CCCN3C(=O)[C@@H]3CCCN3C2=O)N1 | 74% (inactive) |
| C/C(=N\NC(=S)Nc1ccccc1)c1ccccn1 | 3.23% (active) |
| O=C(Oc1cccnc1)c1ccsc1Nc1ccnc(C(F)(F)F)c1 | 25.9% (inactive) |
| N=C(N)c1ccc(-c2ccc(-c3ccc(F)cc3)s2)cc1 | -56.1% (active) |
| Cc1cc(Nc2nc(N[C@@H](C)c3ncc(F)cn3)ncc2Cl)n[nH]1 | 54.2% (inactive) |
| CC1(C)CC([P+](c2ccccc2)(c2ccccc2)c2ccccc2)=NN1 | -49.2% (active) |

Source: PubChem BioAssay (NCI)
